According to the OligoGym collection:

Molecular target: PTBP2
Assay: pooled miR-30 sensor sort-seq; sequence = guide strand
Conditions: shRNA
Further: reference of the scale not given here.

Question: With TTAACCATAGTAATAGCTGCTT as the sequence, how does the sensor-assay potency score (higher = more potent) read?
Answer: 0.167

Question: For TTTAGTTCTTTGTGATTCGAGT, which sensor-assay potency score (higher = more potent) is on record?
Answer: -0.551

Question: Which sensor-assay potency score (higher = more potent) does the source give for TTGGCTGTAACTACCATGCTGC here?
Answer: -0.376

Question: TTATCTTCAATACAGCACCAAA was tested. Which sensor-assay potency score (higher = more potent) did it give?
Answer: -1.15

Question: Which sensor-assay potency score (higher = more potent) does the source give for TTAAAGTCAGATCTATTCCTAA here?
Answer: 0.0356

Question: Which sensor-assay potency score (higher = more potent) does the source give for TAGTTCGTCAGATCCTCTCTTC here?
Answer: 0.267

Question: TAACCATAGTAATAGCTGCTTC was tested. Which sensor-assay potency score (higher = more potent) did it give?
Answer: -0.782

Question: Which sensor-assay potency score (higher = more potent) does the source give for TTCATTTAAATTGCTAACCAAC here?
Answer: -1.15

Question: TAGCTGTACAGTCTGATGTTTA was tested. Which sensor-assay potency score (higher = more potent) did it give?
Answer: -0.892

Question: TTGCTAACCAACAGGACTGTAT was tested. Which sensor-assay potency score (higher = more potent) did it give?
Answer: -0.182

Question: How did the sensor-assay potency score (higher = more potent) turn out when TTTAATGTATTATCTGTCTTTA was run?
Answer: -0.808

Molecular target: PTGDR
Assay: as above
Conditions: shRNA

Question: With TAAATTTCAAAAACAACTGTAT as the sequence, how does the sensor-assay potency score (higher = more potent) read?
Answer: -0.297

Question: TAGGCAGCCAGCACCACCGGGC was tested. Which sensor-assay potency score (higher = more potent) did it give?
Answer: -0.802

Question: With TTTTTATGAATGTCCATCGTAT as the sequence, how does the sensor-assay potency score (higher = more potent) read?
Answer: -0.379

Question: How did the sensor-assay potency score (higher = more potent) turn out when TTTAAGACTTTTAACACTGGTT was run?
Answer: -0.351

Question: For TATCCTAACACACCTCTCCAAA, which sensor-assay potency score (higher = more potent) is on record?
Answer: -1.13

Question: With TACTGTTAAATCATACTCCTTG as the sequence, how does the sensor-assay potency score (higher = more potent) read?
Answer: 0.542

Question: For TTGATTCCTACTGACACCCTTG, which sensor-assay potency score (higher = more potent) is on record?
Answer: 0.657

Question: TCTGCTTCTTCAGAGGTCCTGT was tested. Which sensor-assay potency score (higher = more potent) did it give?
Answer: 0.273

Question: How did the sensor-assay potency score (higher = more potent) turn out when TGTACTTACACATTGAAGGTAC was run?
Answer: 0.268

Question: For TACAGTGAGTCACACACTGGTT, which sensor-assay potency score (higher = more potent) is on record?
Answer: -0.86

Question: Which sensor-assay potency score (higher = more potent) does the source give for TTAGTGGAATTGCTGCACCGGC here?
Answer: -1.14

Question: With ATTAACTGGACAATTATCCTAA as the sequence, how does the sensor-assay potency score (higher = more potent) read?
Answer: 0.137

Molecular target: PTGDS
Assay: as above
Conditions: shRNA

Question: For TTATTGTGCAGGATGAAGCCTG, which sensor-assay potency score (higher = more potent) is on record?
Answer: -0.188

Question: With AAGACAATGGTATCCTCTGTGA as the sequence, how does the sensor-assay potency score (higher = more potent) read?
Answer: -0.868

Question: For TAGTCGGTCTCCACCACTGACA, which sensor-assay potency score (higher = more potent) is on record?
Answer: -1.34

Question: How did the sensor-assay potency score (higher = more potent) turn out when TTTTTCCTGAGGAAGGTGGAGG was run?
Answer: -1

Question: How did the sensor-assay potency score (higher = more potent) turn out when TTCTCCTTTAACTCAGCCCTGG was run?
Answer: -0.867

Question: Which sensor-assay potency score (higher = more potent) does the source give for TGAATTTCTCCTTTAACTCAGC here?
Answer: -0.751

Question: With TTGGGCTGCACGGAGACCTGGG as the sequence, how does the sensor-assay potency score (higher = more potent) read?
Answer: -0.764

Question: With TTTCTCCTTTAACTCAGCCCTG as the sequence, how does the sensor-assay potency score (higher = more potent) read?
Answer: -1.14

Question: Which sensor-assay potency score (higher = more potent) does the source give for TACTGGTCGTAGTCGGTCTCCA here?
Answer: -0.484

Question: Which sensor-assay potency score (higher = more potent) does the source give for TCCGGTAGCTGTAGGAGCCGAG here?
Answer: -0.81

Question: How did the sensor-assay potency score (higher = more potent) turn out when TTGCACATGGACAACGCCGCCT was run?
Answer: -0.424

Molecular target: PTGFRN
Assay: as above
Conditions: shRNA

Question: How did the sensor-assay potency score (higher = more potent) turn out when TTGGAGAAGACATCCTTGCTTT was run?
Answer: -0.201

Question: How did the sensor-assay potency score (higher = more potent) turn out when TTGAACATTTGTAGTGGCCTTG was run?
Answer: -0.0806

Question: Which sensor-assay potency score (higher = more potent) does the source give for TTTTCTTTGCTAACATCCCGAA here?
Answer: -0.589

Question: TTGGTCTGAAGGCTGGACGTTC was tested. Which sensor-assay potency score (higher = more potent) did it give?
Answer: -0.683

Question: For TTTGCTAACATCCCGAACCAGT, which sensor-assay potency score (higher = more potent) is on record?
Answer: -0.807
